Reference: ChEMBL document CHEMBL3433997, “St. Jude Leishmania screening dataset” (2016)

What was measured:
Assay type in all cases: functional
[1] = biological target: Solute carrier family 2, facilitated glucose transporter member 1 (Homo sapiens) (UniProt P11166); test: ST_JUDE_LEISH: Cytotoxicity at 2uM final concentration against transgenic Leishmania Mexicana promastigotes LmGLUT1 that are glucose transport deficient and complemented with the human glucose transporter GLUT1. Activity is measured by DNA content using SYBR green in vitro
Solute carrier family 2, facilitated glucose transporter member 1 (Homo sapiens), sequence (P11166 whole entry): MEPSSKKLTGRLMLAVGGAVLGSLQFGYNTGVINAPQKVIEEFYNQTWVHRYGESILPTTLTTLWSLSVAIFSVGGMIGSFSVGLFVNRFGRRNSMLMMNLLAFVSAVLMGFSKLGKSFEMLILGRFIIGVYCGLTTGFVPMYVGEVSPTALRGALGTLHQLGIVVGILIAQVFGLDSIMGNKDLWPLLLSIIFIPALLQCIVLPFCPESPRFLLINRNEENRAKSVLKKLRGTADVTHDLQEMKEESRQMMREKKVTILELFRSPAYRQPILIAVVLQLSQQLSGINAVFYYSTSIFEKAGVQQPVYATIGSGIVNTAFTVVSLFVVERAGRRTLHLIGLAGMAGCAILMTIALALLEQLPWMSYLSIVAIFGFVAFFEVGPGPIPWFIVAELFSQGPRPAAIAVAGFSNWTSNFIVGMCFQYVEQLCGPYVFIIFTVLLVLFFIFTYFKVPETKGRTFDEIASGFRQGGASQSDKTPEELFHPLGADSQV

[2] = biological target: Hexose transporter 1 (Plasmodium falciparum) (UniProt O97467); test: ST_JUDE_LEISH: Cytotoxicity at 2uM final concentration against transgenic Leishmania Mexicana promastigotes LmPfHT that are glucose transport deficient and complemented with the Plasmodium falciparum hexose transporter. Activity is measured by DNA content using SYBR green in vitro
[3] = biological target: Glucose transporter (Leishmania mexicana) (UniProt O61059); test: ST_JUDE_LEISH: Cytotoxicity at 2uM final concentration against transgenic Leishmania Mexicana promastigotes LmGT2 that are glucose transport deficient and complemented with the L. Mexicana glucose transporter 2. Activity is measured by DNA content using SYBR green in vitro

| Structure (SMILES) | inhibition [1] [%] | inhibition [2] [%] | inhibition [3] [%] |
| --- | --- | --- | --- |
| CC(C)NCc1cccc(-c2cccc(-c3nc4ccccc4[nH]3)c2)c1 | -1.73 | 0.59 | -1.69 |
| COc1ccc(Nc2ncc(Cl)c(Nc3cccnc3C(N)=O)n2)cc1N1CCN(C)CC1 | 89.9 | 92.6 | 85.9 |
| O=C(NCCCCCCNCc1ccc(-c2ccccc2)cc1)Nc1ccc(Cl)c(Cl)c1 | 1.38 | 0.96 | 2.28 |
| CC(CN(C)C)C(=O)Nc1cccc(-c2ccc(-c3nc4cc(F)ccc4[nH]3)cc2)c1 (stereo unspecified) | -1.76 | -3.5 | -0.1 |
| CCN1CCC(N(Cc2ccc(-c3ccc(C(F)(F)F)cc3)cc2)C(=O)Cn2c(CCc3cccc(F)c3F)cc(=O)c3c2CCCC3)CC1 | 0.35 | 0.64 | 0.87 |
| O=C(NCC1CCN(CC2CCCCC2)C1)c1cc(-c2cccc(C(F)(F)F)c2)cs1 (stereo unspecified) | -1.1 | -0.44 | -2.1 |
| COc1ccc(C(=C(C)CC(C)C(=O)O)c2ccccc2)cc1 (stereo unspecified) | -0.12 | -0.23 | 0.28 |
| Cc1cc(N2CCOCC2)nc2ccc(NC(=O)c3cccc([N+](=O)[O-])c3)cc12 | 5.27 | 4.5 | 3.77 |
| Cn1cncc1C(=O)Nc1cccc(-c2cccc(-c3nc4ccccc4[nH]3)c2)c1 | 4.71 | 4.74 | 5.38 |
| O=C(Nc1cccc(-c2nn3ccccc3c2-c2ccnc(Nc3cccc(F)c3)n2)c1)C1CCCCC1 | 1.19 | 2.83 | -1.4 |
| COc1ccc2nccc(N3CCC(SCCNCc4cc5c(cn4)OCCO5)C3)c2n1 (stereo unspecified) | 0.61 | 0.85 | -2.04 |
| O=C(Nc1ccc(-c2cccc(-c3nc4ccccc4[nH]3)c2)cc1)Nc1ccc(Cl)c(Cl)c1 | -0.46 | 0.83 | 0.9 |
| O=C(Nc1ccc(Cl)cc1)c1cccc2nc(C(F)(F)F)[nH]c12 | 9.28 | 9.14 | 5.94 |
| COc1ccc2ncc(F)c(CCN3CC[C@@H](CNCc4nc5c(cc4C)SCC(=O)N5)C3)c2n1 | 3.29 | 3.35 | 0.49 |
| CC(CN(C)C)Oc1ccc2nc(-c3cccc(OCc4ccccc4)c3)[nH]c2c1C#N (stereo unspecified) | -1.18 | 0.94 | 0.08 |
| CCN(CC)CCN(Cc1ccc(-c2ccc(C(F)(F)F)cc2)cc1)C(=O)Cn1c(SCc2ccc(F)cc2)cc(=O)c2ccccc21 | 1.74 | -0.14 | 1.57 |

| Structure (SMILES) | inhibition [1] [%] | inhibition [2] [%] | inhibition [3] [%] |
| --- | --- | --- | --- |
| CC(C)c1ccc(NC(=O)c2ccc(C(=O)NC3CCN(Cc4ccsc4)C3)cc2)cc1 (stereo unspecified) | 2.74 | 4.64 | 0.52 |
| COc1ccc2[nH]ccc(=NN=CC=Cc3ccccc3)c2c1 | -0.13 | 2.19 | -3.26 |
| CC1(C)N=C(N)N=C(Nc2ccc(F)c(F)c2)N1 | 0.74 | 0.06 | -0.02 |
| CN1CCN(c2nsc3ccc(-c4ccc(OCCN5CCCC5)cc4)cc23)CC1 | 13.2 | 11.4 | 9.39 |
| COc1ccc(C(c2ccc(N(C)C)cc2)c2ccc(N(C)C)cc2)cc1 | 95.3 | 94.5 | 84.9 |
| O=C(Nc1cccc(OCc2ccccc2)c1)c1ccc(CN2CCC(Cc3ccccc3)CC2)cc1 | -0.83 | -1.67 | -0.42 |
| CCN(CCCN1CCCCC1)c1cc(C)nc(Nc2cc(Cl)cc(Cl)c2)n1 | 0.93 | 2.39 | 1.01 |
| CCCc1ccc(S(=O)(=O)NC2CCN(c3ccnc(Nc4ccc(F)cc4)n3)C2)cc1 (stereo unspecified) | 0.73 | 0.26 | 1.48 |
| CN(C)CCOc1ccc(NC(=O)NC(C)(C)c2nc(-c3ccc(Cl)c(O)c3)c(-c3ccncc3)[nH]2)cc1 | -2.42 | -2.62 | -2.59 |
| c1cc(CNCCN2CCNCC2)cc(-c2ccc(-c3nc4ccccc4[nH]3)cc2)c1 | 18.3 | 16.8 | 13.2 |
| CCOc1ccccc1CCNC(C)Cc1ccc(C(=O)Nc2ccc(CC(C)NCCc3cccc(Cl)c3)cc2)cc1 (stereo unspecified) | 28 | 34.1 | 3.04 |
| O=C(/C=C/c1ccc(Cl)c(Cl)c1)NC1CCC(CN2CCC(Cc3cc4ccccc4[nH]3)CC2)CC1 (stereo unspecified) | 4.78 | 1.97 | 3.2 |
| CN(Cc1ccc(-c2ccc(C(F)(F)F)cc2)cc1)C(=O)Cn1c(CCc2cccc(F)c2F)cc(=O)c2ccc(OCC3CCCN3C)cc21 (stereo unspecified) | 3.87 | 3.45 | 4.42 |
| Cc1ccc(C)c(NC(=O)NC2CCN(c3ccnc(Nc4ccc(F)cc4)n3)C2)c1 (stereo unspecified) | -2.45 | -0.78 | -1.79 |
| CCOc1cc(C)ccc1NC1CCN(CCCCNC(=O)c2ccc(NC(=O)c3ccc(Cl)cc3)cc2)CC1 | -0.53 | 1.56 | 1.89 |
| c1ccc(CCNCc2ccc(-c3ccc(CNC4CCN(Cc5ccccc5)CC4)cc3)nc2)cc1 | 5.76 | 11.9 | 4.15 |
